Among all 390,000 compounds or so, about 4,000 (1%) were called active. Inconclusive results (about 7%) are left out. The call rests on the fitted dose curve; in most records, active means well fitted inhibition curve with a large enough effect; inconclusive means small, poorly fitted or top-dose-only effect, or another doubt; inactive means no such curve, though single readings can be large or run the other way. The entries come from a sample that favours actives as a whole. A call without a number means that no potency is given here.
Target: DNA polymerase iota (Homo sapiens) (UniProt Q9UNA4)
Test: qHTS for Inhibitors of Polymerase Iota
Conditions: Pol iota fluorescent replication assay, 10 min; series mostly up to 115 µM
Outline: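 Pol iota at 10 nM preincubated 15 min with compounds at room temperature; reaction started with fluorescent substrate, 50 nM final. Fluorescence read kinetically at 0 and 10 min; buffer-only wells as negative control.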
Potency means the concentration at half of the fitted maximal effect.

Sequence of DNA polymerase iota (Homo sapiens) (Q9UNA4 whole entry, looked up): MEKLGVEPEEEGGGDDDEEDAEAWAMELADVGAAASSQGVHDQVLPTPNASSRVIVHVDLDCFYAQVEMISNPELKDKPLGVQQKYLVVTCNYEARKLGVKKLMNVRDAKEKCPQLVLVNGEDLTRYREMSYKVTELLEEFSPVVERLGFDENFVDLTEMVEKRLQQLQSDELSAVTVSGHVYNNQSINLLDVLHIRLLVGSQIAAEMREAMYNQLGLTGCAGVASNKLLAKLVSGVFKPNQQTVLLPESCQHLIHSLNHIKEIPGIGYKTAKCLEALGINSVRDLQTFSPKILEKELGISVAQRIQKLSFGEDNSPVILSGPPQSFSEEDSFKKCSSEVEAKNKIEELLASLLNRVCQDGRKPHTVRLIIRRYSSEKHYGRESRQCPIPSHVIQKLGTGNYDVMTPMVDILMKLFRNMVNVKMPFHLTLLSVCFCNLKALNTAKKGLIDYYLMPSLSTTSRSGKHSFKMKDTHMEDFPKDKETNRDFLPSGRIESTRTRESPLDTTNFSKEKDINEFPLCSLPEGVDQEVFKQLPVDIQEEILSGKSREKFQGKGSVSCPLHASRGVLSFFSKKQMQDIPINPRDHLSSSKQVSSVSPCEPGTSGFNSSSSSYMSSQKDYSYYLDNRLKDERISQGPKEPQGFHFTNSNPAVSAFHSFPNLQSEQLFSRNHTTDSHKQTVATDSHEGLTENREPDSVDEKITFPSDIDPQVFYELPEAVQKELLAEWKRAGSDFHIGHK

Row | SMILES | Potency
1 | CCOc1ccc(C(=O)COC(=O)c2ccc(-n3cnnn3)cc2)cc1 | inactive
2 | CC1CCN(C(=O)CCc2nnc3ccc(NCc4ccco4)nn23)CC1 | inactive
3 | COc1ccc(/C=C/C(=O)OCC(=O)NC2CCCCCC2)cc1OC | 89.1 µM (active)
4 | Cc1ccc(NC(=O)CN2c3ccccc3S(=O)(=O)c3ccccc32)cc1F | inactive
5 | CCOC(=O)c1sc2nc(CSCC(=O)OCc3ccc(C(=O)OC)o3)[nH]c(=O)c2c1C | inactive
6 | CC1(C)CC(=O)C/C(=N\NC(=O)c2cccs2)C1 | inactive
7 | S=c1[nH]nc(-c2ccco2)n1/N=C/c1ccc(Br)s1 | inactive
8 | Cc1cccc(NC(=O)CSc2nnc(CNC(=O)c3cccc(C)c3)n2-c2ccccc2)c1 | inactive
9 | C(=Nc1ccc(/C=C/c2ccnc3ccccc23)cc1)Nc1ccc(/C=C/c2ccnc3ccccc23)cc1 | inactive
10 | O=[N+]([O-])c1ccc(/C=C/c2ccc3cccnc3c2)cc1 | inactive
11 | CCOc1cc(-c2nnc(SCC(=O)NC3CCCCC3)nc2-c2ccc(OC)c(OCC)c2)ccc1OC | inactive
12 | C=CCn1c(SCC(=O)NCC2CCCO2)nc2sc(C)c(C)c2c1=O (stereo not given) | inactive
13 | COc1cc(NC(=O)c2nc3ccccc3nc2C)cc(OC)c1OC | inactive
14 | COc1ccc(CCNC2=C(Cl)C(=O)N(Cc3ccccc3)C2=O)cc1OC | inactive
15 | COc1ccc(Cl)cc1S(=O)(=O)N1CCN(CC(=O)C(C)(C)C)CC1 | inactive
16 | CC(C)c1ccc(NC(=S)NNc2ccc(Cl)c(C(=O)O)c2)cc1 | 11.2 µM (active)
17 | COC(=O)c1ccc2c(c1)N(CC(=O)Nc1ccc(C)c(C)c1)C(=O)c1ccccc1S2 | inactive
18 | CCN(CC)CCNC(=O)Cn1ncc2c3ccccc3n(Cc3ccccc3C)c2c1=O | inactive
19 | CCCN1CCN(C(=O)Cn2ncc3ccccc32)CC1 | 39.8 µM (active)
20 | Cc1ccc(-c2nnc(SCC(=O)NCc3ccccc3)nc2-c2ccc(C)cc2)cc1 | inactive
21 | Cc1ccc(/C=C(\C#N)C(=O)Nc2cc(C)ccc2C)cc1 | inactive
22 | COc1cc(Cl)c(C)cc1NC(=O)CCc1nc2cccnc2n1Cc1cccs1 | inactive
23 | O=C(CCCOc1ccccc1)NCc1ccco1 | inactive
24 | CCc1ccc(CNC(=O)c2cc3c(=O)n(CC)c4ccccc4c3s2)cc1 | inactive
25 | CCc1ccc(N2CC(C(=O)NC3=NCCS3)CC2=O)cc1 (stereo not given) | 89.1 µM (active)

Row | SMILES | Potency
26 | O=C(Nc1ccccc1Cl)N1CCC(CN2CCCCC2)CC1 | inactive
27 | O=C(CN1CCN(S(=O)(=O)c2cc(Cl)ccc2Cl)CC1)c1ccc(O)c(O)c1 | 10 µM (active)
28 | C1=C(N2CCOCC2)/C(=C/c2nc3ccccc3[nH]2)CC1 | 14.1 µM (active)
29 | O=C(NCc1ccccc1)c1cccc(NC(=O)N2CCSc3ncccc32)c1 | inactive
30 | COc1ccc(Cn2c(=O)[nH]c3cc(C(=O)N4CCN(C(=O)c5ccco5)CC4)ccc3c2=O)cc1 | inactive
31 | COc1ccccc1C(=O)OCc1cc(=O)n2nc(-c3cccs3)sc2n1 | 79.4 µM (active)
32 | COc1ccc(CCN2C(=O)c3oc4cc(C)cc(C)c4c(=O)c3C2c2ccccc2F)cc1OC (stereo not given) | inactive
33 | COc1cc(/C=C2/SC(=S)N(Cc3ccccc3)C2=O)cc(OC)c1O | 44.7 µM (active)
34 | NC(=O)C[n+]1cccc(C(N)=O)c1 | inactive
35 | CN1CCN(C(CNC(=O)c2ccccc2F)c2ccc3c(c2)OCO3)CC1 (stereo not given) | inactive
36 | COc1ccc(-c2nc3sc(CCNS(=O)(=O)c4ccc(F)c(C)c4)c(C)n3n2)cc1 | inactive
37 | CCOc1ccccc1-c1cc(C(=O)N2CCOCC2)c2ccccc2n1 | inactive
38 | CCOC(=O)c1c(S(=O)(=O)N2CCCC(C(=O)NCc3ccc(F)cc3)C2)c(C)n(CC)c1C (stereo not given) | inactive
39 | Cc1cccc(-n2c(SCC(N)=O)nc3c(oc4ccccc43)c2=O)c1 | inactive
40 | CC(=O)c1ccc(S(=O)(=O)N2CCN(c3nc4c(C)c(C)ccc4cc3C#N)CC2)cc1 | inactive
41 | O=C(CSc1nc(=O)n2ccccc2n1)Nc1ccc2c(c1)OCCO2 | inactive
42 | Cc1ccc(CCNC(=O)c2ccc3c(c2)N(Cc2cc(C)ccc2C)C(=O)c2ccccc2S3=O)cc1 (stereo not given) | inactive
43 | CC(=O)c1ccc(S(=O)(=O)N2CCN(C(=O)/C=C/c3ccc4ccccc4n3)CC2)cc1 | 44.7 µM (active)
44 | CC1CCN(C(=O)c2ccc3c(=O)n4c(nc3c2)CCCCC4)CC1 | inactive
45 | O=C(CSc1nc(=O)n(Cc2cccnc2)c2c1CCC2)Nc1ccc(F)cc1F | inactive
46 | Cc1nnc(SCC2=C(C(=O)O)N3C(=O)C(NC(=O)Cn4nc(C)c(Cl)c4C)C3SC2)s1 (stereo not given) | inactive
47 | CCc1cccc(C)c1NS(=O)(=O)c1ccc(-c2cc(C)no2)s1 | inactive
48 | Cc1ccc(C(=O)OCC(=O)NCc2cc(C)c(O)c(C)c2)cc1S(=O)(=O)N1CCCCC1 | 79.4 µM (active)
49 | CN(C(=O)CN1C(=O)/C(=C/c2ccc(Cl)cc2)SC1=S)C1CCS(=O)(=O)C1 (stereo not given) | inactive
50 | Cc1ccccc1Nc1nn2c(=O)c3ccc(C(=O)NCCc4ccc(Cl)cc4)cc3nc2s1 | inactive

Row | SMILES | Potency
51 | COc1ccccc1NC(=O)Cn1cnc2ccc(S(=O)(=O)N3CCC(C)CC3)cc2c1=O | inactive
52 | CCOCCCn1c(SCC(=O)Nc2ccc(CC)cc2)nc2ccccc2c1=O | inactive
53 | Cc1cc(OC(C)C(=O)Nc2sc3c(c2C(N)=O)CCCC3)ccc1Cl (stereo not given) | inactive
54 | O=C(NC(=S)Nc1cc(C(F)(F)F)ccc1N1CCOCC1)c1ccc(-c2cccc(Cl)c2)o1 | inactive
55 | CN(C)c1cccc2ccccc12 | inactive
56 | N#Cc1ccsc1NC(=O)CN1CCN(S(=O)(=O)c2cc(Cl)ccc2Cl)CC1 | inactive
57 | COc1ccc(OCC(=O)Nc2cccc(C(=O)OCc3cc(=O)n4nc(C)sc4n3)c2)cc1 | 89.1 µM (active)
58 | CCn1cc(C(=O)N(C)Cc2ccccc2)c(=O)c2cc(S(=O)(=O)N3CCCCCC3)ccc21 | inactive
59 | Cc1ccc(S(=O)(=O)N(CC(=O)NCc2ccco2)c2ccccc2C)cc1 | inactive
60 | Cn1c(N)c(C(=O)COC(=O)c2ccccc2NCc2ccco2)c(=O)n(C)c1=O | inactive
61 | Cc1ccc(C(=O)N2CCc3cc(CNC(=O)c4ccc(Br)cc4)ccc32)cc1 | inactive
62 | CCOc1ccc(CNC(=O)C2CCCN(S(=O)(=O)N(CC)c3ccc(OCC)cc3)C2)cc1 (stereo not given) | inactive
63 | COc1ccc(NC(=O)c2sc(N3CCOCC3)nc2-c2ccccc2)c(OC)c1 | inactive
64 | O=c1[nH]n2c(=O)c3c([nH]c2c1N=Nc1ccccc1)CCC3 | 50.1 µM (active)
65 | Cn1cccc1/C=C1\SC(=O)N(CC(=O)Nc2ccc(F)cc2)C1=O | 79.4 µM (active)
66 | CCn1c(C(=O)Nc2cc(Cl)ccc2C)cc2sc(Cl)cc21 | inactive
67 | CS(=O)(=O)c1ccc2c(c1)SC1=NC(=O)/C(=C/c3ccco3)C(=N)N12 | 14.1 µM (active)
68 | COc1ccc(CCNC(=O)c2ccc3c(c2)sc2nc(-c4ccc(C)cc4)cn23)cc1OC | inactive
69 | Cc1cccc(N(C(=O)c2sc(C)nc2C)C(C(=O)NCC2CCCO2)c2ccccc2)c1 (stereo not given) | inactive
70 | COCCCNC(=O)Cn1cc(/C=C(\C#N)C(=O)N2CCN(c3ccccc3)CC2)c2ccccc21 | inactive
71 | Cc1noc2ncnc(NCc3ccccc3Cl)c12 | inactive
72 | Cc1ccc(Cn2c(=O)n(Cc3nc(-c4ccccc4)no3)c(=O)c3cc4c(cc32)OCO4)cc1 | inactive
73 | CCOc1ccc(NC(=O)CCNC(=O)c2ccc(Br)cc2)cc1 | inactive
74 | CCN1CCN(CCCNC(=O)c2ccc3c(c2)sc2nc(-c4ccc(OC)cc4)cn23)CC1 | inactive
75 | COc1cc(NS(=O)(=O)c2ccc3c(c2)OCC(C(=O)N2CCCC2)O3)cc(OC)c1 (stereo not given) | inactive

Row | SMILES | Potency
76 | CCn1cc(C(=O)N2CCN(c3cc(C)ccc3C)CC2)c(=O)c2cc(S(=O)(=O)N(C)C3CCCCC3)ccc21 | inactive
77 | O=C(CCc1n[nH]c(=O)[nH]c1=O)N/N=C/c1ccc(Br)o1 | inactive
78 | CC(=O)Nc1ccc(S(=O)(=O)Nc2ccc(-c3ccc4nnc(C)n4n3)cc2)cc1 | inactive
79 | COc1ccccc1NC(=O)CN1C(=O)c2ccccc2Sc2ccc(C(=O)N3CCCC3)cc21 | 79.4 µM (active)
80 | O=C(Nc1cccc(F)c1)c1cc(-c2ccco2)nc2ccccc12 | 50.1 µM (active)
81 | CN(Cc1ccccc1)c1ncnc2onc(-c3ccc(F)cc3)c12 | inactive
82 | O=C1c2ccccc2-c2ncnc3c(N4CCOCC4)cc(N4CCOCC4)c1c23 | inactive
83 | CCOC(=O)N1CCC(N2Cc3cccc(C(=O)Nc4ccc(S(=O)(=O)N(CC)CC)cc4)c3C2=O)CC1 | 79.4 µM (active)
84 | CCCOc1ccc(C2c3c(-c4ccccc4O)n[nH]c3C(=O)N2Cc2cccnc2)cc1 (stereo not given) | inactive
85 | O=C(Cn1c(=O)nc(-c2ccccc2)c2cc(Cl)ccc21)NCc1ccc(Cl)cc1 | inactive
86 | O=C(O)c1ccc(NN=CC2=C(N3CCOCC3)/C(=C/c3ccccc3)CC2)cc1 | 20 µM (active)
87 | COc1ccc(-n2nc(C(=O)NCCc3ccc(Cl)cc3)c3c4ccccc4n(C)c3c2=O)cc1Cl | inactive
88 | Cc1ccc(C)c(S(=O)(=O)c2nnn3c2nc(N2CCOCC2)c2sccc23)c1 | inactive
89 | COc1ccc(Nc2ncc3c(n2)CCN(C(=O)OC(C)(C)C)C3)cc1 | inactive
90 | O=C(CN1C(=O)COc2ccccc21)Nc1ccc(F)cc1 | inactive
91 | COc1ccc(Cl)cc1NC(=O)CCS(=O)(=O)c1ccc(Br)cc1 | 56.2 µM (active)
92 | CCc1nc2cccnc2n1-c1ccc(C(=O)O)cc1 | 25.1 µM (active)
93 | O=C(CCNC(=O)c1ccccc1)NN=Cc1ccc(Br)o1 | 35.5 µM (active)
94 | CCCCCCCNc1ccc(/C=C/c2ccnc3ccccc23)cc1 | inactive
95 | CCOc1ccc(CCNC(=O)c2csc3c2CCCCC3)cc1 | inactive
96 | Clc1ccccc1CSc1nnc(-c2ccco2)c(-c2ccco2)n1 | 14.1 µM (active)
97 | COc1ccc(N2C(=O)CC(Nc3ccc(F)cc3)C2=O)c([N+](=O)[O-])c1 (stereo not given) | inactive
98 | CSc1ccc(CCNC(=O)c2cnn(-c3ccccc3)c2-n2cccc2)cc1 | inactive
99 | COC(=O)c1cnc(N2CCN(c3ccccc3OC)CC2)c2ccccc12 | inactive
100 | CCOc1ccccc1NC(=O)CN1CCN(S(=O)(=O)c2ccc(Br)cc2)CC1 | inactive
